# Compound activity from PubChem BioAssay.
# PfHsp90 set2: growth inhibition of yeast expressing Plasmodium Hsp90. S. cerevisiae expressing PfHsp90, BacTiter-Glo ATP, 48 h; yeast lacking PDR1 and PDR3 efflux regulators. inhibition, % at 9.4 µM. actives 0.32% (n = 310,000);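 active = every replicate shows inhibition above about 80%, whatever the replicate mean, limit read from the data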;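 also: 0% = DMSO neutral controls and 100% = 20 µM radicicol positive controls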
# tim10-1 inh: growth inhibitors of tim10-1 mutant yeast; S. cerevisiae tim10-1 ts strain growth, BacTiter-Glo, 24 h; inhibition, % at 20 µM; actives 2.2% (n = 330,000); AID 463190;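 active = inhibition of at least 40%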;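 also: mutant grown at 25 °C; 0% = DMSO wells with yeast and 100% = wells holding no yeast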
# TIM10 inh: inhibits growth of TIM10 yeast strain; S. cerevisiae TIM10 strain growth, BacTiter-Glo luminescence, 24 h; inhibition, % at 10 µM; actives 1.4% (n = 330,000);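 active = inhibition of 40% or more at the single tested concentration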;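 also: wild-type TIM10 isogenic control strain grown at permissive 25 °C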
# tim23-1 inh: growth inhibitors of tim23-1 mutant yeast | S. cerevisiae tim23-1 growth, BacTiter-Glo luminescence, 24 h | inhibition, % at 20 µM | actives 1.3% (n = 330,000);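 active = growth inhibition of the mutant yeast at or above 50%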;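 also: temperature-sensitive mutant grown at 25 °C; plate controls were DMSO-treated mutant yeast for no effect and medium wells lacking yeast for full effect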
# V-ATPase pHluor: regulators of yeast V-ATPase proton transport | S. cerevisiae, pHLuorin cytosolic pH fluorescence | response, % at 10 µM | actives 0.37% (n = 350,000) | AID 504577; in the data active = response mostly above about 7.3%, no sharp cut-off; inactive = mostly below about 5.4%; also: actives read high
# tim10 confirm: TIM10 yeast growth inhibition, confirmed; S. cerevisiae tim10 strain growth, BacTiter-Glo luminescence, 24 h; shares compounds with TIM10 inh; inhibition, % at 10 µM; actives 63% (n = 4,600);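 active = inhibition of yeast growth at or above a set limit in either of two replicates at 10 µM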;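 also: this counterscreen used the strain with wild-type TIM10; 0% = yeast with DMSO and 100% = medium wells lacking yeast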
# The depositor's hits bear a star; / = not tested or not shown. Rows were chosen to be rich in hits. Some 3.7% of all compounds tested hit in one or more screens of this group.
SMILES,PfHsp90 set2,tim10-1 inh,TIM10 inh,tim23-1 inh,V-ATPase pHluor,tim10 confirm
O=C(NC(=S)N1CCc2ccccc21)c1ccccc1Br,-37,24,41*,34,4,31*
O=[N+]([O-])c1cc([N+](=O)[O-])c2c(=Nc3ccccc3)n(-c3ccccc3)n(O)c2c1,-33,18,50*,48,1,66*
Cc1nnc(C)n1/N=C/c1c(O)ccc2ccccc12,-12,-9,17,-2,-3,/
O=[N+]([O-])c1cc(C(F)(F)F)ccc1NCCCCNS(=O)(=O)c1ccc(Cl)cc1,-29,10,-6,13,-7,/
COC(=O)C1=C(C)N(c2ccccc2)/C(=C/c2ccco2)C1=O,3,4,22,28,1,/
CN1CCc2c(n(CC(O)CN3C(=O)c4ccccc4S3(=O)=O)c3ccccc23)C1=O (stereo not given),-6,/,/,/,-3,/
CC1=NN(C(N)=S)C(=O)C1N=Nc1c(Cl)cc([N+](=O)[O-])cc1Cl (stereo not given),0,40,11,38,-5,/
Clc1nnc(NC2CCCCC2)c(Cl)c1Cl,/,/,/,/,2,/
Cc1ccc(C)c(NC(=S)NNC(=O)c2csc3c2CCCC3)c1,-2,37,15,19,10,/
c1ccc(OCCOCCN2CCN(C(c3ccccc3)c3ccccc3)CC2)cc1,6,29,43*,14,0,-4
Cc1ccc(C(=O)/C=C\C(=O)c2ccc(C)cc2)cc1,-12,/,/,/,-5,/
O=C(Nc1ccc(Cl)c(Cl)c1)N1CCSC1c1ccco1 (stereo not given),-37,24,48*,34,-2,31*
O=C(NCCOc1ccc(Cl)cc1)c1cccc(S(=O)(=O)N2CCCC2)c1,7,20,-6,9,8,/
COc1cccc2cc(C(=O)OC(C)C(=O)c3ccc(C)cc3)c(=O)oc12 (stereo not given),-35,14,8,31,-3,/
Brc1ccc(-c2ccc(CNCc3ccccn3)o2)cc1,7,5,69*,11,-3,23
Cc1csc(NC(=O)C2CCN(S(=O)(=O)c3ccccc3F)CC2)n1,23,21,13,15,3,/
Cc1ccc(O)c(-c2cc(-c3ccccc3F)[nH]n2)c1,10,39,48*,18,4,43*
CCC(C(=O)NC1CCCC1)N(C(=O)c1snc(C(N)=O)c1N)c1ccc(C)cc1C (stereo not given),-73,15,-2,16,-2,/
COCCOC(=O)C1=C(C)NC(=O)NC1c1cccc2ccccc12 (stereo not given),0,2,51*,3,-3,-8
C[C@]12C(=O)N(c3ccc(F)cc3)C(=O)N1[C@H]1c3ccccc3OC[C@@H]1[C@H]2c1ccccc1,-85,26,44*,34,3,43*
Cc1nc(SCC(=O)Nc2cccnc2Cl)nc(C)c1C,1,3,-11,19,0,/
CN(C)c1ccc(C(O)P(=O)(OC2CCCCC2)OC2CCCCC2)cc1 (stereo not given),-2,21,24,39,-2,/
COc1ccc(NC(=O)c2ccccc2C)cc1,32,-1,85*,3,1,10
O=c1c2cc(F)ccc2sn1-c1ccc(F)cc1,20,20,47*,37,-2,57*
COc1ccc(C(=S)N2CCOCC2)cc1OC(=O)c1cccc([N+](=O)[O-])c1,3,36,41*,25,-1,23
SMILES,PfHsp90 set2,tim10-1 inh,TIM10 inh,tim23-1 inh,V-ATPase pHluor,tim10 confirm
O=C(CCNC(=O)c1ccccc1Cl)Nc1ccc(S(=O)(=O)Nc2nccs2)cc1,7,-8,-2,-2,-1,/
O=C(Nc1ccc(N2CCN(C(=O)c3ccco3)CC2)cc1)c1ccc2c(c1)OCO2,29,11,13,10,-2,/
COC(=O)c1c(NC(NC(=O)C(C)(C)C)C(Cl)(Cl)Cl)sc2c1CCC2 (stereo not given),-8,36,31,26,2,/
O=C(N/C(=C\c1ccccc1)C(=O)N1CCCCC1)c1ccc(Br)o1,-8,28,4,31,-1,/
COc1ccccc1CNc1ccc(N2CCCCC2)cc1,36,16,54*,13,-2,14
N#CCOC(=O)/C=C/c1ccc2c(c1)OCO2,/,11,-28,6,15,/
Cc1ccc([N+](=O)[O-])c(OCCN2CCC(Cc3ccccc3)CC2)c1,/,-2,-3,-247,0,/
COc1cc(CNC(=O)c2cc(C(=O)NCc3cc(OC)cc(OC)c3)n(C)n2)cc(OC)c1,-2,6,-3,2,-3,/
CCN(CC)S(=O)(=O)c1ccc(N/N=C(\C)c2ccc(OC)cc2O)nc1,-11,30,42*,45,-5,40*
CCCCCCCCCCCCCCCC[n+]1ccc(C(N)=O)cc1,104*,-12,48*,42,3,-7
CCOc1ccc(N/C(SCc2cccc([N+](=O)[O-])c2)=C(/C#N)C(N)=O)cc1,-57,39,46*,38,-2,41*
NC(=S)N/N=C/c1ccc2ccccc2c1,10,24,40*,30,1,28
O=[N+]([O-])c1cccc(NN=Nc2ccccc2)c1,-19,38,41*,42,-2,31*
Cc1ccc2cc3cc(C(=O)NCCCN4CCCC4)oc3nc2c1,-2,6,45*,17,-2,15
CCOc1ccc2nc3cc(NCc4ccc(OC)cc4)ccc3c(N)c2c1,4,38,83*,47,-2,75*
CCC(Cc1ccccc1)n1c(=S)[nH]c2ccccc2c1=O (stereo not given),-37,34,50*,24,-3,38*
Cn1c(=O)n(Cc2ccccc2)c(=O)c2c1nc1n2CCCN1C1CCCCC1,-65,33,41*,18,5,27
O=C(O)CCCCCNS(=O)(=O)c1ccc2c(c1)OCCO2,-9,8,4,-14,0,/
CN1CCN(C2=Cc3ccccc3Sc3cc(F)c(F)cc32)CC1,33,38,17,-6,1,/
O=C(NCC1(c2ccccc2)CCCC1)c1ccc(Br)cc1,-9,35,41*,36,-1,13
O=C(NC1CC1)c1ccc(C2SCC(=O)N2Cc2ccccc2)cc1 (stereo not given),11,0,0,7,0,/
CC(=O)C1=C(c2ccccc2)N(C(C)=O)n2c(C)nnc2S1,5,27,9,15,1,/
CCCCOc1ccc(CSCCNC(=S)Nc2ccccc2)cc1,-21,33,42*,34,1,0
Nc1n[nH]c(N)c1N=Nc1cccc(C(F)(F)F)c1,0,16,-4,3,0,/
Cc1ccc(/C=N/n2c(COc3ccccc3)n[nH]c2=S)s1,-18,39,48*,39,2,44*
